Screens deposited in PubChem BioAssay by National Center for Advancing Translational Sciences (NCATS).
Hits are enriched below; roughly 6.9% of the tested compounds scored in any of these assays.
Giardia kill: Giardia lamblia killing. Giardia lamblia trophozoite viability. 340,000 tested, 0.15% active. activity change, % at 7.66 µM, hits read low; in the data active = activity change below about -80%; inconclusive = between about -30% and that limit;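 note: parasites exposed to compound for two days anaerobically before the ATP read; % is set by controls: 0 for no effect and ±100 for the full control effect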
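Giardia lamblia trophozoites (100 cells/well) were incubated with compounds for 48 h at 37 deg C under anaerobic conditions. Viability was read as ATP content by one-step luminescence after 15-30 min at room temperature.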
SW480 rerep: DNA re-replication induction in SW480 cells | AID 624297 | 340,000 tested, 1.8% active | Potency, µM (series often up to 46.1 µM), for inactives: at the top dose re-replication activation, actives largely listed as activators | SW480 DNA re-replication, Hoechst DNA content imaging, 48 h; note: potency is the fitted concentration of half-maximal effect; % of control where 0% means no effect; nearly all actives have a fitted effect of over 55% in size
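Readout is total intensity of Hoechst-stained nuclei, excited at 405 nm and collected at 500-530 nm. Compound treatment lasted 48 hr at 37 C in 5% CO2 before staining.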
S-ASM inh: inhibitors of human secretory acid sphingomyelinase. P17405. placental ASM, HMU-PC fluorogenic substrate, 60 min. Potency, µM (top dose mostly 57.5 µM), inactives show at the highest dose activity change, negative = inhibition, most hits filed as inhibitors. 340,000 tested, 0.006% active; note: potency is the fitted concentration of half-maximal effect
Target sequence (P17405 47-631 limits assumed): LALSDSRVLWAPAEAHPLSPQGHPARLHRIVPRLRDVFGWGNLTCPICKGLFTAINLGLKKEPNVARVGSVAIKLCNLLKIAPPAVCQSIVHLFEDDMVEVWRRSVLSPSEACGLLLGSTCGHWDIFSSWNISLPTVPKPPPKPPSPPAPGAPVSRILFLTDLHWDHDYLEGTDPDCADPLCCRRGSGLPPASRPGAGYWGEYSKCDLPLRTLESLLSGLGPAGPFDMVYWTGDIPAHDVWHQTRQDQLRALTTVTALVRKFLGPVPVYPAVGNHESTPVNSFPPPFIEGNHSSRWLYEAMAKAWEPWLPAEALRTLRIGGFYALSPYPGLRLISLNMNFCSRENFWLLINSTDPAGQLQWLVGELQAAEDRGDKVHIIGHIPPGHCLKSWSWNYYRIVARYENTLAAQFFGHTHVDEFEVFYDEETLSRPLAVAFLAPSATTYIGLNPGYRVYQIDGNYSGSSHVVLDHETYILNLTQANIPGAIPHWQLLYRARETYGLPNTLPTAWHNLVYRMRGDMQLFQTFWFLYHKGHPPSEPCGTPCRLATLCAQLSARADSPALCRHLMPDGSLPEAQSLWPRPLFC
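qHTS format. ASM enzyme prepared from human placenta hydrolyses the fluorogenic substrate HMU-PC0 (9 uM final) over 60 min at 37 °C after a 10 min compound preincubation.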
MCF10A rerep: inducers of DNA re-replication in MCF 10A breast cells; MCF 10A DNA re-replication, Hoechst nuclear intensity, 48 h; Potency, µM (doses to about 46.1 µM), for inactives: top-dose activity, positive = re-replication, usual class: activators; 350,000 tested, 2.9% active; AID 624296; note: potency is the fitted concentration of half-maximal effect; % of control where 0% means no effect; nearly all actives have a fitted effect of over 50% in size
KB-3-1 cytotox: kills parental KB-3-1 adenocarcinoma cells | Potency, µM (titrated, usually from 46.1 µM), actives largely listed as cytotoxic | 400,000 tested, 1.4% active | KB-3-1 viability, CellTiter-Glo ATP luminescence, 72 h; note: potency is the fitted concentration of half-maximal effect; % is set by controls: 0 for no effect and ±100 for the full control effect; nearly all actives have a fitted effect of over 60% in size
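Parental KB-3-1 viability, qHTS format: 72 h compound exposure, 37 °C; CellTiter-Glo; media-only wells and DMSO plates as controls; concentration-effect fits on corrected data.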
KB-V1 cytotox: KB-V1 MDR subline cytotoxicity; 400,000 tested, 3.4% active; Potency, µM (highest dose often 46.1 µM), hits mostly cytotoxic; KB-V1 MDR cells viability, CellTiter-Glo, 72 h; note: potency is the fitted concentration of half-maximal effect; % is set by controls: 0 for no effect and ±100 for the full control effect; nearly all actives have a fitted effect of over 60% in size
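qHTS viability screen in drug-selected KB-V1 MDR cells: 72 h compound treatment at 37 degrees C, ATP luminescence end point.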
Numbers without * were called inactive. Unless noted, calls come from the whole dose curve; as a rule, active = well fitted curve in the direction sought with a large enough effect; inconclusive = small, poorly fitted or top-dose-only effect, or another doubt; inactive = no such curve, though single readings can be large; an effect the other way counts as inactive or inconclusive.

How did COc1ccc(Nc2oc(-c3ccc(Cl)cc3)nc2C#N)cc1 do in these assays?
Giardia kill: 8.3; SW480 rerep: inconclusive; S-ASM inh: 152.5%; MCF10A rerep: 16.4µM*; KB-3-1 cytotox: 4.61µM*; KB-V1 cytotox: inconclusive

What do the screens show for `COc1ccc2sc(-c3ccc(N(C)C)cc3)c(C#CC(C)(C)O)c2c1`?
Giardia kill: -28.9; SW480 rerep: 2.06µM*; S-ASM inh: inactive; MCF10A rerep: 11.7%; KB-3-1 cytotox: inactive; KB-V1 cytotox: inactive

What do the screens show for `C=C(C)COc1ccc2c(CC)cc(=O)oc2c1C`?
Giardia kill: 4.4; SW480 rerep: -3.7%; S-ASM inh: -2.7%; MCF10A rerep: 11.9%; KB-3-1 cytotox: inconclusive; KB-V1 cytotox: 20.6µM*

How did O=C(COc1ccc(Cl)cc1)N1CCN(c2ccc([N+](=O)[O-])c(N3CCOCC3)c2)CC1 do in these assays?
Giardia kill: -15.9; SW480 rerep: -7.6%; S-ASM inh: inconclusive; MCF10A rerep: -1.8%; KB-3-1 cytotox: inactive; KB-V1 cytotox: 16.4µM*

How did CC(NC(=O)C1CCCC1)c1ccccc1 (centres undefined) do in these assays?
Giardia kill: -3.4; SW480 rerep: -7.7%; S-ASM inh: 5.0%; MCF10A rerep: -2.9%; KB-3-1 cytotox: inactive; KB-V1 cytotox: inactive

How did Cc1nc([N+](=O)[O-])cn1CC(=O)c1ccc2c(c1)OCCCO2 do in these assays?
KB-3-1 cytotox: inactive; KB-V1 cytotox: inactive

How did O=C(NC1CCCC1)c1cc(-c2ccccc2)nc2ccccc12 do in these assays?
Giardia kill: 14.9; SW480 rerep: -1.1%; S-ASM inh: -6.5%; MCF10A rerep: 6.5%; KB-3-1 cytotox: inactive; KB-V1 cytotox: inconclusive

How did O=C(C[n+]1ccccc1)c1cccc([N+](=O)[O-])c1 do in these assays?
KB-3-1 cytotox: inactive; KB-V1 cytotox: inactive

What do the screens show for `CC(=O)N1CCCc2cc(S(=O)(=O)N3CCC(C(=O)Nc4cccc(Cl)c4C)CC3)ccc21`?
KB-3-1 cytotox: inactive; KB-V1 cytotox: inactive

How did Cc1ccc2c(c1)S/C(=C/c1ccc[n+](CCO)c1)N2C do in these assays?
Giardia kill: 13.9; SW480 rerep: -1.3%; S-ASM inh: -12.3%; MCF10A rerep: 23.2%; KB-3-1 cytotox: 2.59µM*; KB-V1 cytotox: inactive

Results for COc1ccc(-c2ccc3c(c2)C2CC3CCN2)cc1 (centres undefined) ?
Giardia kill: -22.9; SW480 rerep: 27.1%; S-ASM inh: 0.9%; MCF10A rerep: 20.6µM*; KB-3-1 cytotox: inactive; KB-V1 cytotox: inactive

Results for COc1cccc(/C=C2\SC(=S)N(CCC(=O)N3CCCCC3CCO)C2=O)c1 (centres undefined) ?
Giardia kill: 49.3; SW480 rerep: 18.4µM*; S-ASM inh: -16.4%; MCF10A rerep: 23.1µM*; KB-3-1 cytotox: inconclusive; KB-V1 cytotox: inconclusive

Results for O=C(CNC(=O)c1ccc(Cl)cc1)OCc1cc(=O)n2ccsc2n1 ?
KB-3-1 cytotox: inactive; KB-V1 cytotox: inactive

How did CCOc1ccc(Nc2nc(N)nc(CN3CCN(c4ccccc4F)CC3)n2)cc1 do in these assays?
Giardia kill: -24.7; SW480 rerep: 18.2%; S-ASM inh: 0.7%; MCF10A rerep: inconclusive; KB-3-1 cytotox: inactive; KB-V1 cytotox: inconclusive

How did CCCNC(=O)CCSc1nc(-c2ccc3c(c2)OCO3)cc(C(F)(F)F)n1 do in these assays?
KB-3-1 cytotox: inactive; KB-V1 cytotox: inconclusive

What do the screens show for `COc1ccc(NC(=S)N/C(=N/CS(=O)(=O)c2ccccc2)c2ccccc2)cc1`?
Giardia kill: -5.9; SW480 rerep: inconclusive; S-ASM inh: -1.5%; MCF10A rerep: 16.4µM*; KB-3-1 cytotox: inactive; KB-V1 cytotox: inactive

How did COC(=O)c1c(NC(=O)Cc2ccccc2)sc2c1C(C(=O)OC)CC2 (centres undefined) do in these assays?
Giardia kill: 16.1; SW480 rerep: -11.0%; S-ASM inh: -0.9%; MCF10A rerep: 19.3%; KB-3-1 cytotox: inactive; KB-V1 cytotox: inactive

What do the screens show for `Cc1cccc(C)c1NC(=O)CN1CCN(C(=O)CNC(=O)c2ccc(-c3ccccc3)cc2)CC1`?
KB-3-1 cytotox: inconclusive; KB-V1 cytotox: 18.4µM*

Results for O=C(O)c1ccc(CNS(=O)(=O)c2ccc(Oc3ccccc3Cl)cc2)cc1 ?
Giardia kill: -4.0; SW480 rerep: 0.164µM*; S-ASM inh: -2.2%; MCF10A rerep: inconclusive; KB-3-1 cytotox: inactive; KB-V1 cytotox: inactive

Results for Cc1ccc(C)c(N2CCN(C(=O)CN3CCSc4ccc(S(=O)(=O)N(C)C)cc43)CC2)c1 ?
KB-3-1 cytotox: inactive; KB-V1 cytotox: inconclusive

What do the screens show for `O=C(O)CSc1cc(NS(=O)(=O)c2cccc([N+](=O)[O-])c2)c2ccccc2c1O`?
Giardia kill: -81.0*; SW480 rerep: 20.6µM*; S-ASM inh: inconclusive; MCF10A rerep: 2.06µM*; KB-3-1 cytotox: inconclusive; KB-V1 cytotox: 5.8µM*

How did Cc1ncccc1C(=O)N1CCCC(c2cc(C(=O)Nc3ccc(C(C)(C)C)cc3)no2)C1 (centres undefined) do in these assays?
KB-3-1 cytotox: inactive; KB-V1 cytotox: inactive

How did CSc1cccc(N2CC(C(=O)NCCC3=CCCCC3)CC2=O)c1 (centres undefined) do in these assays?
Giardia kill: -0.1; SW480 rerep: -4.4%; S-ASM inh: -4.1%; MCF10A rerep: 3.9%; KB-3-1 cytotox: inactive; KB-V1 cytotox: inactive

How did O=C(Nc1ccc2c(c1)OCO2)c1ccc(N2CCCC2)c([N+](=O)[O-])c1 do in these assays?
Giardia kill: 0.8; SW480 rerep: 11.1%; S-ASM inh: -7.8%; MCF10A rerep: 10.6%; KB-3-1 cytotox: inactive; KB-V1 cytotox: 23.1µM*

Results for CN1CCN(Cc2nc(N)nc(Nc3ccc4c(c3)OCCO4)n2)CC1 ?
Giardia kill: -12.2; SW480 rerep: -15.0%; S-ASM inh: 2.6%; MCF10A rerep: 1.1%; KB-3-1 cytotox: inactive; KB-V1 cytotox: inactive

What do the screens show for `CCN(CC(=O)Nc1ccccc1OC)C(=O)C1CCCC1`?
Giardia kill: 7.9; SW480 rerep: 2.5%; S-ASM inh: 1.2%; MCF10A rerep: 0.4%; KB-3-1 cytotox: inactive; KB-V1 cytotox: 13µM*

How did Cc1ccc(NC(=O)c2cc(S(=O)(=O)N3CCOCC3)ccc2Cl)cc1S(=O)(=O)N1CCOCC1 do in these assays?
Giardia kill: 14.6; SW480 rerep: -19.9%; S-ASM inh: 2.8%; MCF10A rerep: 1.9%; KB-3-1 cytotox: inactive; KB-V1 cytotox: inactive
